# Source: PubChem BioAssay (EPA / NIEHS)
# Results filed as inconclusive are left out. Calls of active or inactive are those of the source. Rule for the calls, unless noted: active = hit-call score of the fitted dose curve at least 0.9, where 1 is the maximum; inconclusive = response in the unintended direction; inactive = score below 0.9.
# Assays:
# [1] = Tanguay_ZF_120hpf_SWIM_legacy: (Legacy) Oregon State University Tanguay Lab 120 Hour Post-fertilization zebrafish Assay for Swim Bladder Malformation (AID 2283654);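 note: swim bladder malformation in each larva scored yes or no under brightfield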
# In short: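 Embryos lacking chorions were exposed individually and statically to test chemical from 6 to 120 hpf at 28C, with 0.64% DMSO as vehicle. At 120 hpf, swim bladder malformation was recorded as present or absent by brightfield microscopy.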
# [2] = Tanguay_ZF_120hpf_TRUN_legacy: (Legacy) Oregon State University Tanguay Lab 120 Hour Post-fertilization zebrafish Assay for Truncated Body (AID 2283655)
# In short: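 Truncated body is recorded as a binary endpoint at 120 hpf by brightfield imaging of wild-type 5D larvae. Exposure runs statically from 6 hpf at 28C with 0.64% DMSO; embryos dying earlier are not scored.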
# [3] = read-out: ABC Transporter (ABCB1), ABCB1 (gene 5243); experiment: CLD_ABCB1_6hr: CellzDirect (CLD) Gene Expression Assay for ABC Transporter (ABCB1) at 6 hours (AID 2283659);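 note: hits raise ABCB1 transcript above the DMSO vehicle baseline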
# In short: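 Primary human hepatocytes (two donor preparations) dosed daily for two days with chemicals at multiple concentrations, 0.2% DMSO vehicle; harvested 6 h post-dose. ABCB1 mRNA induction quantified by qNPA chemiluminescence; gain-of-signal fitted versus DMSO.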
# [4] = read-out: Broad substrate specificity ATP-binding cassette transporter ABCG2 (Homo sapiens) (UniProt Q9UNQ0); experiment: CLD_ABCG2_6hr: CellzDirect (CLD) Gene Expression Assay for ABC Transporter (ABCG2) at 6 hours (AID 2283660)
# In short: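 Primary human hepatocytes dosed daily with chemicals at multiple concentrations (0.2% DMSO vehicle), harvested 6 h after dosing. ABCG2 mRNA induction read by quantitative nuclease protection assay (qNPA) chemiluminescence; gain of signal fitted against DMSO baseline.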
# [5] = read-out: xenobiotic metabolism (CYP1A2), CYP1A2 (gene 1544); experiment: CLD_CYP1A2_6hr: CellzDirect (CLD) Gene Expression Assay for xenobiotic metabolism (CYP1A2) at 6 hours (AID 2283663);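 for AC50: potency is for induction meaning a rise in mRNA above DMSO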
# In short: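 Primary human hepatocytes from two donor preparations, dosed daily with multiple concentrations in 0.2% DMSO and harvested at 6 h. CYP1A2 mRNA induction measured by chemiluminescent qNPA, gain of signal fitted against DMSO; cytotoxicity flagged morphologically.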
# [6] = read-out: xenobiotic metabolism (CYP2C9), CYP2C9 (gene 1559); experiment: CLD_CYP2C9_6hr: CellzDirect (CLD) Gene Expression Assay for xenobiotic metabolism (CYP2C9) at 6 hours (AID 2283664)
# In short: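 Primary human hepatocytes dosed daily with test chemicals at multiple concentrations; harvested at 6 h. CYP2C9 mRNA induction measured by qNPA chemiluminescence. Gain of signal fitted against 0.2% DMSO vehicle; cytotoxicity annotated from phase-contrast morphology.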
# [7] = read-out: alkyl and aryl transferase (GSTA2), GSTA2 (gene 2939); experiment: CLD_GSTA2_6hr: CellzDirect (CLD) Gene Expression Assay for alkyl and aryl transferase (GSTA2) at 6 hours (AID 2283666)
# In short: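 Primary human hepatocytes from two donor preparations were dosed daily with fresh compound at multiple concentrations, 0.2% DMSO vehicle. GSTA2 mRNA was measured at 6 hours by qNPA chemiluminescence; induction fitted relative to DMSO, with cytotoxicity flagged morphologically.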
# [8] = Tanguay_ZF_120hpf_TR_legacy: (Legacy) Oregon State University Tanguay Lab 120 Hour Post-fertilization zebrafish Assay for Touch Response (AID 2283667)
# In short: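 5D WT embryos; static exposure to 120 hpf, 28C, sealed/dark; DMSO 0.64% v/v final. TR scored present/absent; dead embryos excluded. Pos ctrl 5uM trimethyltin chloride.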
# [9] = read-out: sulfotransferase (SULT2A), SULT2A1 (gene 6822); experiment: CLD_SULT2A_6hr: CellzDirect (CLD) Gene Expression Assay for sulfotransferase (SULT2A) at 6 hours (AID 2283669);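 note: hits raise transcript level above the DMSO vehicle baseline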
# In short: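 Primary human hepatocytes from two donor preparations were dosed daily with chemicals or 0.2% DMSO and harvested at 6 h. Transcript induction read by qNPA chemiluminescence, fitted for gain of signal relative to DMSO; morphology-based cytotoxicity annotated.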
# [10] = read-out: glucuronosyltransferase (UGT1A1), UGT1A1 (gene 54658); experiment: CLD_UGT1A1_6hr: CellzDirect (CLD) Gene Expression Assay for glucuronosyltransferase (UGT1A1) at 6 hours (AID 2283672)
# In short: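 Primary human hepatocytes from two donor preparations, dosed with fresh solutions in 0.2% DMSO, harvested at 6 h. UGT1A1 mRNA measured by qNPA chemiluminescence; induction fitted upward versus DMSO.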
# [11] = read-out: xenobiotic metabolism (CYP1A1), CYP1A1 (gene 1543); experiment: CLD_CYP1A1_24hr: CellzDirect (CLD) Gene Expression Assay for xenobiotic metabolism (CYP1A1) at 24 hours (AID 2283673);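 note: CYP1A1 mRNA level by quantitative nuclease protection with chemiluminescence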
# In short: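 Primary human hepatocytes dosed daily with fresh solutions in 0.2% DMSO vehicle. mRNA measured at 24 h by quantitative nuclease protection assay with chemiluminescence; gain-of-signal fit versus DMSO, with morphology-based cytotoxicity flags.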
# [12] = Tanguay_ZF_120hpf_NC_legacy: (Legacy) Oregon State University Tanguay Lab 120 Hour Post-fertilization zebrafish Assay for Notochord and Tail Malformation (AID 2283656)
# In short: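 Dechorionated Tropical 5D wild-type zebrafish embryos, one per well from 6 hpf, statically exposed to 120 hpf at 28C in 0.64% DMSO final. Notochord distortion scored present/absent by brightfield; dead embryos excluded.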
# [13] = read-out: ABC Transporter (ABCB11), ABCB11 (gene 8647); experiment: CLD_ABCB11_24hr: CellzDirect (CLD) Gene Expression Assay for ABC Transporter (ABCB11) at 24 hours (AID 2283674; active = hit-call score of the fitted dose curve at least 0.9, where 1 is the maximum; inactive = score below 0.9)
# In short: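 Primary human hepatocytes were dosed daily for two days, with 0.2% DMSO vehicle. ABCB11 mRNA induction was measured at 24 hours by quantitative nuclease protection assay with chemiluminescence. Gain of signal was fitted relative to DMSO.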
# [14] = read-out: solute carrier (SLC22A6), SLC22A6 (gene 9356); experiment: LTEA_HepaRG_SLC22A6: Life Technologies and Expression Analysis (LTEA) Assay for solute carrier (SLC22A6) using HepaRG (AID 2283653; active = hit-call score of the fitted dose curve at least 0.9, where 1 is the maximum; inactive = score below 0.9); conditions: mRNA level, 48 h; actives raise or lower the signal
# In short: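 Read-out is SLC22A6 transcript level by qRT-PCR, normalised to three housekeeping genes and fitted for gain or loss relative to 0.5% DMSO vehicle. Human HepaRG cells received chemicals at up to 100 uM for 48 h.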
# [15] = read-out: solute carrier (SLC10A1), SLC10A1 (gene 6554); experiment: LTEA_HepaRG_SLC10A1: Life Technologies and Expression Analysis (LTEA) Assay for solute carrier (SLC10A1) using HepaRG (AID 2283657; active = hit-call score of the fitted dose curve at least 0.9, where 1 is the maximum; inactive = score below 0.9); conditions: mRNA level, 48 h; actives raise or lower the signal
# In short: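 Transcript levels were measured by qRT-PCR after human HepaRG cells received test chemical for 48 hours, up to 100 uM in half-log dilutions. Values come from bidirectional concentration-response fitting relative to 0.5% DMSO vehicle.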
# [16] = read-out: matrix metalloproteinase-1 (MMP1), MMP1 (gene 4312); experiment: LTEA_HepaRG_MMP1: Life Technologies and Expression Analysis (LTEA) Assay for matrix metalloproteinase-1 (MMP1) using HepaRG (AID 2283658; active = hit-call score of the fitted dose curve at least 0.9, where 1 is the maximum; inactive = score below 0.9); conditions: mRNA level, 48 h; actives raise or lower the signal
# In short: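 HepaRG, ~100,000 cells/well, 48 h pre-culture; serum-free induction medium; test chemical 8 conc (max 100 uM, half-log), duplicate, 48 h; 0.5% DMSO; qRT-PCR MMP1, housekeeping-normalized; gain/loss fit vs DMSO.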
# [17] = read-out: xenobiotic metabolism (CYP1A1), CYP1A1 (gene 1543); experiment: CLD_CYP1A1_6hr: CellzDirect (CLD) Gene Expression Assay for xenobiotic metabolism (CYP1A1) at 6 hours (AID 2283661);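 for AC50: potency for transcript induction above DMSO vehicle baseline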
# In short: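 Primary human hepatocytes from two donors, compound versus 0.2% DMSO vehicle. CYP1A1 mRNA measured 6 h after dosing by quantitative nuclease protection assay with chemiluminescent read-out; induction fitted relative to DMSO, cytotoxicity flagged by microscopy.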
# [18] = test system: Thyroperoxidase (TPO), gene 54314; experiment: CCTE_Simmons_AUR_rTPO: CCTE's Amplex UltraRed Assay for Thyroperoxidase (TPO) Inhibition, Simmons Lab (AID 2283662);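 note: potency for loss of signal meaning inhibition of peroxidase activity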
# In short: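 Endpoint is decreased Amplex UltraRed fluorescence after a 30-min, 37C reaction of rat thyroid microsomes with 300 uM H2O2. Eight test concentrations (5 nM–87.5 uM final) in 0.5% DMSO, three biological replicates each.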
# [19] = CCTE_Simmons_CellTiterGLO_HEK293T: Viability Assessment in CCTE's Assays for Thyroperoxidase (TPO) Inhibition, Simmons Lab (AID 2283665)
# In short: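 HEK293T cells in DMEM with 1% FBS, dosed 24 h at 37C with 8 concentrations, 5 nM–87.5 uM final, 0.5% DMSO. ATP measured by CellTiter Glo luminescence; loss of signal vs DMSO, three biological replicates.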
# [20] = read-out: Cytochrome P450 (CYP24A1_1), CYP24A1 (gene 1591); experiment: LTEA_HepaRG_CYP24A1_1: Life Technologies and Expression Analysis (LTEA) Assay for Cytochrome P450 (CYP24A1_1) using HepaRG (AID 2283671; active = hit-call score of the fitted dose curve at least 0.9, where 1 is the maximum; inactive = score below 0.9); conditions: mRNA level, 48 h; actives raise or lower the signal
# In short: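 In this test, gene induction or suppression of CYP24A1 in human HepaRG liver cells is measured by qRT-PCR after 48 h chemical treatment (eight concentrations, maximum 100 uM). Values are fitted bidirectionally relative to DMSO.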
# Sequence of Broad substrate specificity ATP-binding cassette transporter ABCG2 (Homo sapiens) (Q9UNQ0 whole entry, looked up): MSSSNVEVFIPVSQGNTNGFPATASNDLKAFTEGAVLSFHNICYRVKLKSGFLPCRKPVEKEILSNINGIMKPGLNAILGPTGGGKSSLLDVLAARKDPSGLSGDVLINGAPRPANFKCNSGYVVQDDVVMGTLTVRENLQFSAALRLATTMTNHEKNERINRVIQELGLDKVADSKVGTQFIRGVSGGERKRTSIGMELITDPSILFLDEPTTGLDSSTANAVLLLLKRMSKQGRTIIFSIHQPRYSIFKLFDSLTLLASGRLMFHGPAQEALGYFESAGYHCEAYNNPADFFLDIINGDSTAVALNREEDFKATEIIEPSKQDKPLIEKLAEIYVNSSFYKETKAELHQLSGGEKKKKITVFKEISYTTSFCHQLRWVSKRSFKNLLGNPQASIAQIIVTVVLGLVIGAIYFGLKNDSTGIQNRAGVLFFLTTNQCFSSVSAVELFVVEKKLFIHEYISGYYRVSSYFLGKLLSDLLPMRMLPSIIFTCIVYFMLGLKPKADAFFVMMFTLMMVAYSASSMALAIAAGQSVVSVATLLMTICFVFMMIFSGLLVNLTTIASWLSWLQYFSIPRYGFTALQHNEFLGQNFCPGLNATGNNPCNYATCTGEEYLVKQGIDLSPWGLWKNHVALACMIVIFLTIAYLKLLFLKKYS
smiles,measurement,setting,value
CC1(C)CCC(=Cc2ccc(Cl)cc2)C1(O)Cn1cncn1 (centres undefined),outcome,[1],inactive
same,outcome,[2],inactive
same,outcome,[3],inactive
same,outcome,[4],inactive
same,outcome,[5],inactive
same,outcome,[6],inactive
same,outcome,[7],inactive
same,outcome,[8],inactive
same,outcome,[9],inactive
same,outcome,[10],inactive
same,AC50,[11],4.02 µM (active)
Cc1cc(C)nc(Nc2ccccc2)n1,outcome,[1],inactive
same,outcome,[2],inactive
same,outcome,[12],inactive
same,AC50,[5],3.97 µM (active)
same,outcome,[8],inactive
same,AC50,[11],7.59 µM (active)
Clc1cccc(C(Cl)(Cl)Cl)n1,outcome,[1],inactive
same,outcome,[2],inactive
same,outcome,[12],inactive
same,outcome,[3],inactive
same,outcome,[5],inactive
same,outcome,[7],inactive
same,outcome,[10],inactive
same,AC50,[11],3.97 µM (active)
COc1cc(OC)nc(NC(=O)NS(=O)(=O)c2ncccc2OCC(F)(F)F)n1,outcome,[1],inactive
same,outcome,[2],inactive
same,outcome,[12],inactive
same,outcome,[5],inactive
same,outcome,[6],inactive
same,outcome,[8],inactive
same,outcome,[11],inactive
same,outcome,[13],inactive
CCOP(=S)(OCC)Oc1nc(Cl)n(C(C)C)n1,outcome,[14],inactive
same,outcome,[1],inactive
same,AC50,[2],8.3 µM (active)
same,outcome,[12],inactive
same,AC50,[15],30.4 µM (active)
same,outcome,[16],inactive
same,outcome,[3],inactive
same,outcome,[4],inactive
same,AC50,[17],2.55 µM (active)
same,AC50,[18],31.2 µM (active)
same,AC50,[5],2.78 µM (active)
same,outcome,[6],inactive
same,outcome,[19],inactive
same,outcome,[7],inactive
same,outcome,[8],inactive
same,outcome,[9],inactive
same,outcome,[20],inactive
same,AC50,[11],2.18 µM (active)
Cc1c(COC(=O)[C@@H]2[C@H](/C=C(\Cl)C(F)(F)F)C2(C)C)cccc1-c1ccccc1,outcome,[1],inactive
same,outcome,[2],inactive
same,outcome,[3],inactive
same,outcome,[4],inactive
same,outcome,[17],inactive
same,outcome,[8],inactive
same,outcome,[10],inactive
same,AC50,[11],31.6 µM (active)
Cc1nc(N(C)C)nc(OC(=O)N(C)C)c1C,outcome,[1],inactive
same,outcome,[2],inactive
same,outcome,[3],inactive
same,outcome,[4],inactive
same,AC50,[5],3.8 µM (active)
same,outcome,[6],inactive
same,outcome,[7],inactive
same,outcome,[8],inactive
same,AC50,[11],2.75 µM (active)
same,outcome,[13],inactive
CCOc1nc(F)cc2nc(S(=O)(=O)Nc3c(Cl)cccc3Cl)nn12,outcome,[1],inactive
same,outcome,[2],inactive
same,outcome,[3],inactive
same,outcome,[4],inactive
same,AC50,[18],26.5 µM (active)
same,outcome,[5],inactive
same,outcome,[6],inactive
same,outcome,[19],inactive
same,outcome,[8],inactive
same,AC50,[11],20 µM (active)
same,outcome,[13],inactive
COCC(C)N(C(=O)CCl)c1c(C)csc1C (centres undefined),AC50,[1],8.24 µM (active)
same,AC50,[2],30.8 µM (active)
same,outcome,[3],inactive
same,outcome,[4],inactive
same,outcome,[17],inactive
same,outcome,[5],inactive
same,outcome,[6],inactive
same,outcome,[7],inactive
same,AC50,[8],26.3 µM (active)
same,outcome,[9],inactive
same,outcome,[11],inactive
same,outcome,[13],inactive
COCc1cnc(C2=NC(C)(C(C)C)C(=O)N2)c(C(=O)O)c1 (centres undefined),outcome,[1],inactive
same,outcome,[2],inactive
same,outcome,[3],inactive
same,outcome,[4],inactive
same,outcome,[7],inactive
same,outcome,[8],inactive
same,outcome,[13],inactive
